Data from PubChem BioAssay (NCI).
This is part of a sample that, as a whole, favours compounds with a hit. Of some 83,000 tested, about 20% had one in any assay.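 Single-concentration screen, 48 h exposure, 96-well plates. Endpoint: percent growth. Below 10 = active.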 Activity calls are given as the source filed them.

Experiments:
Experiment in all cases: NCI-60 one-dose screen, 48 h (100 = growth as untreated, 0 = no growth, -100 = all killed)
HCT-15 colon = settings: 10 µM unless noted
HT29 colon = settings: 10 µM unless noted
SNB-75 CNS = settings: 10 µM unless noted
SNB-19 CNS = settings: 10 µM unless noted
U251 CNS = settings: 10 µM unless noted
PC-3 prostate = settings: 10 µM unless noted
SK-MEL-5 melanoma = settings: 10 µM unless noted
UACC-62 melanoma = settings: 10 µM unless noted
LOX IMVI melanoma = settings: 10 µM unless noted
SK-MEL-28 melanoma = settings: 10 µM unless noted
SK-MEL-2 melanoma = settings: 10 µM
EKVX NSCLC = settings: 10 µM unless noted
SN12C renal = settings: 10 µM unless noted
UO-31 renal = settings: 10 µM unless noted
TK-10 renal = settings: 10 µM unless noted
A498 renal = settings: 10 µM unless noted
CCRF-CEM leukemia = settings: 10 µM unless noted
MOLT-4 leukemia = settings: 10 µM unless noted
ACHN renal = settings: 10 µM unless noted
CAKI-1 renal = settings: 10 µM unless noted

Measured: growth

Cc1cc(N2CCOCC2)nc(N(CCNc2ccnc3cc(Cl)ccc23)Cc2cccs2)n1
inactive: HCT-15 colon 17.8% | SNB-19 CNS 56.5% | PC-3 prostate 24.4% | SK-MEL-28 melanoma 11.6% | EKVX NSCLC 51.5% | SN12C renal 42.3% | TK-10 renal 19.4% | A498 renal 22.8%
active: HT29 colon -43.1% | SNB-75 CNS -18.1% | U251 CNS -10.5% | SK-MEL-5 melanoma -4.8% | UACC-62 melanoma -24.6% | LOX IMVI melanoma -72.1% | SK-MEL-2 melanoma -39.4% | UO-31 renal -8.69% | CCRF-CEM leukemia 6.42% | MOLT-4 leukemia -9.25%

Cc1ccc(-c2nc3ccc(Cl)cn3c2NC2CCCCC2)o1
inactive: HCT-15 colon 66.8% | HT29 colon 48.4% | SNB-75 CNS 83.5% | SNB-19 CNS 97.4% | U251 CNS 86.8% | PC-3 prostate 45.4% | SK-MEL-5 melanoma 66.4% | UACC-62 melanoma 72.4% | LOX IMVI melanoma 103% | SK-MEL-28 melanoma 100% | SK-MEL-2 melanoma 88.9% | EKVX NSCLC 80.7% | SN12C renal 87.3% | TK-10 renal 87.9% | ACHN renal 83.1% | CAKI-1 renal 60.6% | A498 renal 53.3% | CCRF-CEM leukemia 79.8% | MOLT-4 leukemia 43.4%

N#Cc1c(NC(=O)c2ccco2)[n+]([O-])c2cc(F)c(F)cc2[n+]1[O-]
inactive: HCT-15 colon 70.5% | HT29 colon 93.6% | SNB-75 CNS 83.3% | SNB-19 CNS 85.7% | U251 CNS 92.3% | PC-3 prostate 80.7% | SK-MEL-5 melanoma 61.3% | UACC-62 melanoma 88.4% | LOX IMVI melanoma 83.4% | SK-MEL-28 melanoma 94.5% | SK-MEL-2 melanoma 97.2% | EKVX NSCLC 109% | SN12C renal 94.9% | TK-10 renal 80.2% | ACHN renal 97.8% | CAKI-1 renal 66.7% | CCRF-CEM leukemia 67.2% | MOLT-4 leukemia 75%

COC(=O)CCCNc1c(-c2c(O)c(O)cc3c(O)c(-c4c(C)cc5c(-c6nc7ccccn7c6NCCCC(=O)OC)c(O)c(O)cc5c4O)c(C)cc23)nc2ccccn12
inactive: HCT-15 colon 76.9% | HT29 colon 48.8% | SNB-75 CNS 19.9% | SNB-19 CNS 21.4% | U251 CNS 14% | PC-3 prostate 52.7% | SK-MEL-5 melanoma 76.2% | UACC-62 melanoma 41.4% | LOX IMVI melanoma 18% | SK-MEL-28 melanoma 39.7% | SK-MEL-2 melanoma 60.1% | EKVX NSCLC 61.8% | SN12C renal 21.7% | TK-10 renal 64.4% | ACHN renal 78.7% | A498 renal 32.1% | CCRF-CEM leukemia 27.4% | MOLT-4 leukemia 15.7%

Nc1ncnc2c1ccn2-c1cccc(NC(=O)c2ccc(N3CCOCC3)c(C(F)(F)F)c2)c1
inactive: HCT-15 colon 31.5% | HT29 colon 38.2% | SNB-75 CNS 67.3% | SNB-19 CNS 95.7% | U251 CNS 39.5% | PC-3 prostate 35.6% | SK-MEL-5 melanoma 41.6% | UACC-62 melanoma 43.4% | LOX IMVI melanoma 41.2% | SK-MEL-28 melanoma 81.2% | SK-MEL-2 melanoma 37.7% | EKVX NSCLC 56% | SN12C renal 47.8% | UO-31 renal 22% | ACHN renal 30.9% | CAKI-1 renal 26.3% | A498 renal 63.3% | CCRF-CEM leukemia 20.5% | MOLT-4 leukemia 47.8%

Cc1cc2c(-c3nc4ccccn4c3NC34CC5CC(CC(C5)C3)C4)c(O)c(O)cc2c(O)c1-c1c(C)cc2c(-c3nc4ccccn4c3NC34CC5CC(CC(C5)C3)C4)c(O)c(O)cc2c1O
inactive: HCT-15 colon 20% | HT29 colon 14.1% | SNB-75 CNS 19.6% | SNB-19 CNS 17.1% | PC-3 prostate 14.7% | SK-MEL-28 melanoma 17.3% | SN12C renal 15.9% | A498 renal 10.8% | CCRF-CEM leukemia 16.4%
active: U251 CNS 6.36% | SK-MEL-5 melanoma -57.7% | UACC-62 melanoma 0.552% | LOX IMVI melanoma 3.37% | SK-MEL-2 melanoma -2.48% | EKVX NSCLC 5.97% | UO-31 renal -2.25% | TK-10 renal 7.59% | MOLT-4 leukemia 8.13%

COc1cnc2c(c1)C(=O)c1c-2n(CCCN2CCC(O)CC2)c(=O)c2cc(Cl)ccc12
active: HCT-15 colon -71.5% | HT29 colon -54.6% | U251 CNS -76.7% | LOX IMVI melanoma -86.3% | ACHN renal 8.76% | A498 renal -3% | CCRF-CEM leukemia 0.479% | MOLT-4 leukemia -7.04%
inactive: SNB-75 CNS 49.1% | SNB-19 CNS 34.2% | PC-3 prostate 41.9% | SK-MEL-5 melanoma 50.7% | UACC-62 melanoma 24.5% | SK-MEL-28 melanoma 102% | SK-MEL-2 melanoma 107% | EKVX NSCLC 67.7% | SN12C renal 30.5% | TK-10 renal 82.8% | CAKI-1 renal 20.1%

COc1cc2c(cc1OCCCCCN1CCN(c3ncnc4ccccc34)CC1)N=CC1CCCN1C2=O (configuration not stated)
inactive: SNB-19 CNS 12.6%
active: HCT-15 colon 0.198% | HT29 colon 8.89% | SNB-75 CNS -50.2% | U251 CNS 2.18% | PC-3 prostate -38.6% | SK-MEL-5 melanoma -80.6% | UACC-62 melanoma -90.4% | LOX IMVI melanoma -49.2% | SK-MEL-28 melanoma -14.6% | SK-MEL-2 melanoma 1.29% | EKVX NSCLC -41.5% | SN12C renal 1.92% | TK-10 renal -21.4% | ACHN renal 1.61% | CAKI-1 renal -18.1% | CCRF-CEM leukemia -37.2% | MOLT-4 leukemia 0.399%
